Active and inactive are the calls of the source. How the source made its calls: active means hit-call score of the fitted dose curve at least 0.9, where 1 is the maximum; inactive means score below 0.9.
Key:
Conditions in all cases: mRNA level, 48 h; actives raise or lower the signal
[1] = read-out: Cytochrome P450 4A22 (Homo sapiens) (UniProt Q5TCH4); experiment: LTEA_HepaRG_CYP4A22: Life Technologies and Expression Analysis (LTEA) Assay for Cytochrome P450 4A22 (CYP4A22) using HepaRG (AID 2283495)
In short: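 Gene expression measured by qRT-PCR against three housekeeping genes (ACTB, GAPDH, POLR2A), with gain or loss fitted relative to 0.5% DMSO vehicle. HepaRG cultures received 48 h chemical treatment, top concentration 100 uM, half-log steps, duplicate wells.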

[2] = read-out: Cytochrome P450 7A1 (Homo sapiens) (UniProt P22680); experiment: LTEA_HepaRG_CYP7A1: Life Technologies and Expression Analysis (LTEA) Assay for Cytochrome P450 7A1 (CYP7A1) using HepaRG (AID 2283496)
In short: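 Using 0.5% DMSO as vehicle and baseline, chemicals were tested in duplicate over an 8-point range from 100 uM on HepaRG cells for 48 h; qRT-PCR signals were normalised to ACTB, GAPDH and POLR2A.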

[3] = read-out: Glutathione S-Transferase (GSTA2), GSTA2 (gene 2939); experiment: LTEA_HepaRG_GSTA2: Life Technologies and Expression Analysis (LTEA) Assay for Glutathione S-Transferase (GSTA2) using HepaRG (AID 2283497)
In short: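 qRT-PCR readout of GSTA2 transcript, normalized to three housekeeping genes, fitted bidirectionally against 0.5% DMSO baseline. Differentiated HepaRG cells received compound for 48 h at 8 concentrations (top 100 uM, half-log steps).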

[4] = read-out: Glutamate-cysteine ligase catalytic (GCLC), GCLC (gene 2729); experiment: LTEA_HepaRG_GCLC: Life Technologies and Expression Analysis (LTEA) Assay for Glutamate-cysteine ligase catalytic (GCLC) using HepaRG (AID 2283498)
In short: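 HepaRG, 48 h exposure, 8-pt half-log series from 100 uM, 0.5% DMSO vehicle; TaqMan qRT-PCR for GCLC mRNA, housekeeping-normalized; bidirectional curve fit vs DMSO baseline.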

[5] = read-out: growth arrest and DNA damage 45 (GADD45G), GADD45G (gene 10912); experiment: LTEA_HepaRG_GADD45G: Life Technologies and Expression Analysis (LTEA) Assay for growth arrest and DNA damage 45 (GADD45G) using HepaRG (AID 2283499)
In short: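 GADD45G transcript level by qRT-PCR (housekeeping-normalized: ACTB, GAPDH, POLR2A) after 48 h chemical treatment of a single HepaRG lot in serum-free induction medium; eight-point half-log series up to 100 uM in 0.5% DMSO, duplicates, up- or down-regulation scored.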

[6] = read-out: Glutamate-cysteine ligase regulatory (GCLM), GCLM (gene 2730); experiment: LTEA_HepaRG_GCLM: Life Technologies and Expression Analysis (LTEA) Assay for Glutamate-cysteine ligase regulatory (GCLM) using HepaRG (AID 2283500)
In short: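 In this multiplexed HepaRG gene-expression assay, GCLM mRNA change after 48 h treatment (8 concentrations, max 100 uM) was scored against DMSO by bidirectional curve fitting.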

[7] = read-out: Glutathione S-transferase M3 (GSTM3), GSTM3 (gene 2947); experiment: LTEA_HepaRG_GSTM3: Life Technologies and Expression Analysis (LTEA) Assay for Glutathione S-transferase M3 (GSTM3) using HepaRG (AID 2283501)
In short: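 GSTM3 transcript levels came from Fluidigm TaqMan qRT-PCR normalized to three housekeeping genes, fitted in both directions against DMSO. HepaRG cultures received chemicals for 48 h in serum-free induction medium (0.5% DMSO), 8 half-log concentrations up to 100 uM, duplicate.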

[8] = read-out: Heat shock 70 kDa protein 1 (HSPA1A), gene 3303; experiment: LTEA_HepaRG_HSPA1A: Life Technologies and Expression Analysis (LTEA) Assay for Heat shock 70 kDa protein 1 (HSPA1A) using HepaRG (AID 2283502)
In short: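 An oxidative-stress marker readout: HepaRG cells treated 48 h in duplicate with an eight-point series (highest 100 uM) had HSPA1A mRNA quantified by TaqMan qRT-PCR. Activity was fitted in both directions using 0.5% DMSO as baseline.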

[9] = read-out: Hypoxia-inducible factor 1-alpha (Homo sapiens) (UniProt Q16665); experiment: LTEA_HepaRG_HIF1A: Life Technologies and Expression Analysis (LTEA) Assay for Hypoxia-inducible factor 1 (HIF1A) Trancription factor using HepaRG (AID 2283503)
In short: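 Gain- or loss-of-signal HIF1A mRNA changes are fitted against a DMSO baseline. HepaRG cultures receive eight concentrations, highest 100 uM, for 48 h in serum-free induction medium with 0.5% DMSO.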

[10] = read-out: 3-Hydroxy-3-Methylglutaryl-CoA Synthase 2 (HMGCS2), HMGCS2 (gene 3158); experiment: LTEA_HepaRG_HMGCS2: Life Technologies and Expression Analysis (LTEA) Assay for 3-Hydroxy-3-Methylglutaryl-CoA Synthase 2 (HMGCS2) using HepaRG (AID 2283504)
In short: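 Readout is HMGCS2 transcript by qRT-PCR, housekeeping-normalised (ACTB/GAPDH/POLR2A) and fitted bidirectionally against 0.5% DMSO. Differentiated HepaRG cells received chemicals 48 h, duplicate wells, eight half-log concentrations topping at 100 uM.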

[11] = read-out: HGF (gene 3082); experiment: LTEA_HepaRG_HGF: Life Technologies and Expression Analysis (LTEA) Assay for Hepatocyte Growth Facto (HGF) using HepaRG (AID 2283505)
In short: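 HGF transcript was quantified by TaqMan qRT-PCR against three housekeeping genes after 48 h treatment of HepaRG cells. Exposure ran in duplicate over eight half-log steps topping at 100 uM in 0.5% DMSO vehicle.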

[12] = read-out: Insulin Like Growth Factor 1 (IGF1), IGF1 (gene 3479); experiment: LTEA_HepaRG_IGF1: Life Technologies and Expression Analysis (LTEA) Assay for Insulin Like Growth Factor 1 (IGF1) using HepaRG (AID 2283506)
In short: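 Endpoint: IGF1 mRNA change by qRT-PCR, housekeeping-normalized, fitted bidirectionally relative to 0.5% DMSO vehicle. Human HepaRG cells were treated 48 h in serum-free induction medium, eight half-log concentrations topping at 100 uM.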

[13] = read-out: Intercellular Adhesion Molecule 1 (ICAM1), ICAM1 (gene 3383); experiment: LTEA_HepaRG_ICAM1: Life Technologies and Expression Analysis (LTEA) Assay for Intercellular Adhesion Molecule 1 (ICAM1) using HepaRG (AID 2283507)
In short: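 ICAM1 transcript levels measured by qRT-PCR, normalized to three housekeeping genes (ACTB, GAPDH, POLR2A), after 48 h chemical exposure of HepaRG cells. Duplicate eight-point half-log series from 100 uM in 0.5% DMSO; gain or loss fitted against vehicle.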

[14] = read-out: Insulin-like growth factor-binding protein 1 (IGFBP1), IGFBP1 (gene 3484); experiment: LTEA_HepaRG_IGFBP1: Life Technologies and Expression Analysis (LTEA) Assay for Insulin-like growth factor-binding protein 1 (IGFBP1) using HepaRG (AID 2283508)
In short: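 Read-out is qRT-PCR transcript level normalized to three housekeeping genes, fitted in both directions against 0.5% DMSO. Differentiated HepaRG cells received eight half-log concentrations (top 100 uM) in duplicate for 48 h in serum-free induction medium.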

[15] = read-out: Interleukin 6 (IL6), IL6 (gene 3569); experiment: LTEA_HepaRG_IL6: Life Technologies and Expression Analysis (LTEA) Assay for Interleukin 6 (IL6) using HepaRG (AID 2283509)
In short: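 qRT-PCR read-out of IL6 transcript, normalized to three housekeeping genes, after 48 h chemical exposure of HepaRG cells; 8-point half-log series, top 100 uM, 0.5% DMSO vehicle. Bidirectional curve fitting against DMSO baseline.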

[16] = read-out: Interleukin 6 Receptor (IL6R), IL6R (gene 3570); experiment: LTEA_HepaRG_IL6R: Life Technologies and Expression Analysis (LTEA) Assay for Interleukin 6 Receptor (IL6R) using HepaRG (AID 2283510);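 on AC50: differentiated human HepaRG liver cells in serum-free induction medium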
In short: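 In this HepaRG screen, test chemicals act on cells for 48 h at up to 100 uM (eight half-log points, duplicate wells). IL6R expression is quantified by qRT-PCR after normalization to ACTB, GAPDH and POLR2A, with DMSO as baseline.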

[17] = read-out: Potassium channel subfamily K member 1 (KCNK1), KCNK1 (gene 3775); experiment: LTEA_HepaRG_KCNK1: Life Technologies and Expression Analysis (LTEA) Assay for Potassium channel subfamily K member 1 (KCNK1) using HepaRG (AID 2283511)
In short: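 HepaRG, 48 h exposure, 8-pt half-log series top 100 uM, 0.5% DMSO vehicle, duplicates. Readout: KCNK1 transcript by qRT-PCR (Fluidigm array), housekeeping-normalized; bidirectional curve fit relative to DMSO baseline.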

[18] = read-out: Keratin 19 (KRT19), KRT19 (gene 3880); experiment: LTEA_HepaRG_KRT19: Life Technologies and Expression Analysis (LTEA) Assay for Keratin 19 (KRT19) using HepaRG (AID 2283512)
In short: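 KRT19 transcript measured by TaqMan qRT-PCR, referenced to three housekeeping genes, after HepaRG cells received test chemicals for 48 h. Eight half-log concentrations, top 100 uM, 0.5% DMSO vehicle; increases and decreases both fitted.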

[19] = read-out: JUN Transcription Factor, JUN (gene 3725); experiment: LTEA_HepaRG_JUN: Life Technologies and Expression Analysis (LTEA) Assay for JUN Transcription Factor using HepaRG (AID 2283513)
In short: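 Gene-expression endpoint: JUN mRNA (qRT-PCR, normalized to three reference genes) in HepaRG cultures treated 48 h with chemicals, duplicate wells, 100 uM maximum with half-log dilutions; bidirectional fitting relative to 0.5% DMSO.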

[20] = read-out: Lipase C (LIPC), LIPC (gene 3990); experiment: LTEA_HepaRG_LIPC: Life Technologies and Expression Analysis (LTEA) Assay for Lipase C (LIPC) using HepaRG (AID 2283514)
In short: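 HepaRG, 48 h exposure, 8-pt half-log series from 100 uM in 0.5% DMSO, duplicates. Readout: LIPC mRNA by Fluidigm qRT-PCR, housekeeping-normalized (ACTB/GAPDH/POLR2A). Gain or loss fitted bidirectionally against DMSO baseline.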

Measured: AC50

Hypoxia-inducible factor 1-alpha (Homo sapiens), sequence (Q16665 whole entry, looked up): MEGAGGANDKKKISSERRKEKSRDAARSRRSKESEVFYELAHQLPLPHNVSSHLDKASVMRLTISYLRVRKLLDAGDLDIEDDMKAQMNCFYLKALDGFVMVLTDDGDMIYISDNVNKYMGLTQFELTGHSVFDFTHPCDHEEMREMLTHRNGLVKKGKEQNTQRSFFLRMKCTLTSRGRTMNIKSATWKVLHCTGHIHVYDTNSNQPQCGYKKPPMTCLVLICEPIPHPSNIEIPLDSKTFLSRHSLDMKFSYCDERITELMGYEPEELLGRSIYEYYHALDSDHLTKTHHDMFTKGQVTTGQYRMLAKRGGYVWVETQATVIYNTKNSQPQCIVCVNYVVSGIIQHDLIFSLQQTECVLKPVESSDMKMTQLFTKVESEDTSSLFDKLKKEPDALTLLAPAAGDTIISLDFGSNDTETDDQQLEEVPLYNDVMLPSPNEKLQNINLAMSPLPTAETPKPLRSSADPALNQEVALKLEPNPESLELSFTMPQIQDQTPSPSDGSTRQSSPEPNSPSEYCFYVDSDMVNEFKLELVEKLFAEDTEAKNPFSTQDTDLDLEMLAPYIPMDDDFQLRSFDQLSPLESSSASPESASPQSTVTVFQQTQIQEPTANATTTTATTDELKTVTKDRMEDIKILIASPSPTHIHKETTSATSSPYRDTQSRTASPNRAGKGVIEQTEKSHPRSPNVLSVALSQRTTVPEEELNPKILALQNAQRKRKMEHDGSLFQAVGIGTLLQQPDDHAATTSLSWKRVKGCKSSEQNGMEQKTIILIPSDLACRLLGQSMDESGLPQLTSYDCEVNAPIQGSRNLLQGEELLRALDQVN

CCCCCCCCN(C)CCCCCCCC
inactive: all assays above

Oc1ccc2ccccc2c1
inactive: all assays above

CC[C@H](NC(=O)c1cc(F)ccc1NS(=O)(=O)c1cccc2cccnc12)c1ccccc1
active: [1] 22.8 µM | [2] 33.8 µM | [3] 80 µM | [4] 47.8 µM | [8] 12.2 µM | [10] 37.6 µM | [12] 12.4 µM | [16] 38.6 µM | [20] 20.1 µM
inactive: all other assays above

CCCCOC(=O)CC(CC(=O)OCCCC)(OC(C)=O)C(=O)OCCCC
inactive: all assays above

CCCCCCCCOC(=O)c1cc(O)c(O)c(O)c1
active: [15] 50 µM | [18] 27.1 µM
inactive: all other assays above

CCCCCCCC[Si](OCC)(OCC)OCC
inactive: all assays above

From PubChem BioAssay (EPA / NIEHS)
